Bioassay records (PubChem BioAssay)
The list is not random: actives were taken first. Their share in the collection is about 21%.
Sm TGR inh – blocks Schistosoma mansoni thioredoxin glutathione reductase; Q962Y6; purified TGR, DTNB reduction, TNB absorbance 405 nm; Potency, µM (top dose mostly 114 µM), most hits filed as inhibitors; 3% of 360,000 active; also: nearly all actives have a fitted effect of over 60% in size
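TGR 20 nM + NADPH 100 uM (dispensed conc.), cpd preinc 15 min RT; start with NADPH (500 uM addition) then DTNB (15 mM addition). Kinetic TNB absorbance, 405 nm filter. Four-parameter Hill fit across titration.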
NS1 function inh – blocks influenza NS1 protein function; 0.4% of 270,000 active; AID 2326; Potency, µM (series often up to 46.1 µM); calls by dose curve; also: actives are rising curves; nearly all actives have a fitted effect of over 50% in size
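Compounds were scored for reversing the slow growth caused by influenza A NS1 in S. cerevisiae, measured by optical density at 600 nm. Assay medium contained 2% galactose at pH 6.0; NS1-free yeast of the same strain were the positive control.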
CHX counter – affects cycloheximide protein synthesis inhibition readout, counter-screen; cell reporter, cycloheximide protein synthesis inhibition counterscreen; max response, %; 12% of 300,000 active; AID 2314; in the data active = max response mostly above about 13%, no sharp cut-off; inactive = mostly below about 14%; also: read at 38.3 µM for the half of the compounds with a filed dose
Pf growth 48h – P. falciparum growth inhibition at 48 hours (one generation). P. falciparum luciferase growth in erythrocytes, 48 h. 5.9% of 310,000 active. AID 504832. Potency, µM (highest dose often 28.7 µM), actives largely listed as inhibitors
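Cell-based growth assay: transgenic P. falciparum expressing firefly luciferase, cultured in red cells within RPMI 1640 containing 0.5% w/v Albumax, 24 mM bicarbonate and gentamycin. A drop in luciferase activity indicates inhibition.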
Shiga inhibitor – inhibitors of Shiga toxin in Vero cells | Vero cells, Shiga toxin protein synthesis inhibition reporter | inhibition, % at 38.7 µM | 9.2% of 290,000 active | AID 2315; in the data active = inhibition mostly above about 28%, no sharp cut-off; inactive = mostly below about 43%
Pf growth 96h – inhibits malaria parasite growth, 96 h | P. falciparum luciferase reporter growth, 96 h | Potency, µM (series often up to 28.7 µM), usual class: inhibitors | 6.9% of 320,000 active
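Parasite growth measured via integrated firefly luciferase reporter in P. falciparum. Infected erythrocytes at 2% hematocrit, 0.05% parasitemia final were treated 96 hours at 37 C under 5% CO2, and luminescence was read.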
Large screens that a line does not name were inactive; ! = not active in a repeat. Unless noted, calls follow the shape of the dose curve; as a rule, active = well fitted curve in the direction sought with a large enough effect; inconclusive = small, poorly fitted or top-dose-only effect, or another doubt; inactive = no such curve, though single readings can be large; an effect the other way counts as inactive or inconclusive.

COc1ccc(CN2CCC(Cc3ccccc3)CC2)c(C)c1C	Pf growth 48h inconclusive, Pf growth 96h inconclusive
CC(C)Nc1nc(NC(C)C)nc(N(C#N)CCOc2ccc(Cl)cc2Cl)n1	Pf growth 48h 10µM, Pf growth 96h inconclusive
CC[C@H](C)[C@H](NC(=O)[C@H](C)NC(=O)[C@H](CC(N)=O)NC(=O)[C@H](CCCCN)NC(=O)[C@H](Cc1ccccc1)NC(=O)[C@H](CC(C)C)NC(=O)[C@@H](NC(=O)[C@@H](NC(=O)[C@H](CC(C)C)NC(=O)[C@@H]1CCCN1C(=O)[C@@H](NC(=O)[C@H](CCC(N)=O)NC(=O)[C@H](CO)NC(=O)[C@H](CCCCN)NC(=O)[C@H](CCC(=O)O)NC(=O)[C@H](CO)NC(=O)[C@@H](NC(=O)[C@H](CCSC)NC(=O)[C@H](Cc1ccccc1)NC(=O)CNC(=O)CNC(=O)[C@@H](N)Cc1ccc(O)cc1)[C@@H](C)O)[C@@H](C)O)C(C)C)[C@@H](C)O)C(=O)N[C@H](C(=O)N[C@@H](CCCCN)C(=O)N[C@@H](CC(N)=O)C(=O)N[C@@H](C)C(=O)N[C@@H](Cc1ccc(O)cc1)C(=O)N[C@@H](CCCCN)C(=O)N[C@@H](CCCCN)C(=O)NCC(=O)N[C@@H](CCC(=O)O)C(=O)O)[C@@H](C)CC	none (no result: Sm TGR inh, NS1 function inh, Pf growth 48h, Pf growth 96h)
COc1ccc(Cc2nc(-c3cccs3)no2)cc1	CHX counter 33, Shiga inhibitor 70
O=C(CSc1nnc(CNC(=O)c2ccco2)o1)Nc1ccc(F)cc1	Pf growth 96h 10.4µM
Cc1csc2nc(CCNS(=O)(=O)c3ccc(F)cc3)cn12	none (no result: NS1 function inh, CHX counter, Pf growth 48h, Shiga inhibitor, Pf growth 96h)
O=c1c2c3c(sc2ncn1/N=C/c1ccccc1)CCCC3	CHX counter 19.1, Shiga inhibitor 63.7
COCCCN1CN=C(Nc2nc3ccccc3o2)NC1	CHX counter 40.0, Shiga inhibitor 60.6 (no result: NS1 function inh)
CCc1nnc(NC(=O)CSc2nc(C)c3c(c2C#N)CCCC3)s1	CHX counter 64, Shiga inhibitor 56
CCSc1nnc(NC(=O)c2csc(C)c2)s1	CHX counter 16.9, Shiga inhibitor 48.8 (no result: Pf growth 96h)
C=CCN(c1ccc(C(=O)Nc2ccc(C)cc2)cc1)S(C)(=O)=O	none
CCC(NC(=S)NCc1ccc(F)cc1)c1ccc(C(C)C)cc1 (centres undefined)	Pf growth 48h 10µM, Pf growth 96h inconclusive
Cc1ccc2ncc(C(=O)Nc3ccc(F)cc3F)c(=O)n2c1	none (no result: NS1 function inh, CHX counter, Pf growth 48h, Shiga inhibitor, Pf growth 96h)
COc1cc(NC(=O)Cc2cccs2)cc(OC)c1	Pf growth 96h 10µM
Cc1cc(C(=O)COC(=O)/C=C/c2cccc(F)c2)c(C)n1C	CHX counter 29, Shiga inhibitor 77 (no result: NS1 function inh)
COc1cc(-c2cccc([C@H]3[C@@H]4C=CC[C@@H](C)[C@@H]4C(=O)N3Cc3ccccc3)c2)cc(OC)c1OC	none (no result: Sm TGR inh, NS1 function inh, Pf growth 48h, Pf growth 96h)
N[C@@]1(C(=O)O)CO[C@H]2[C@H](C(=O)O)[C@H]21	none (no result: Sm TGR inh, NS1 function inh, Pf growth 48h, Pf growth 96h)
O=C(N/N=C/c1ccc(-c2ccccc2C(=O)O)o1)c1cccs1	Sm TGR inh inconclusive, CHX counter 33, Shiga inhibitor 49
O=C(c1cc(-c2ccccc2)on1)N1CCN(c2ccccc2)CC1	none
Nc1nc(CSCCO)nc(Nc2ccccc2)n1	none
[ClH+][Cu][ClH+].[Cu].[OH2+]c1ccc2ccccc2c1CN1CCCCC1.[OH2+]c1ccc2ccccc2c1CN1CCCCC1	none (no result: Sm TGR inh, CHX counter, Pf growth 48h, Shiga inhibitor, Pf growth 96h)
Cn1c(SCC(=O)NC(=O)NCc2ccccc2)nnc1C(F)(F)F	none (no result: NS1 function inh, CHX counter, Shiga inhibitor)
C#CCOCCOCCOCCNc1nc(N2CCN(C(=O)CCCCCCCCCCNC(=O)[C@H]([C@@H](C)CC)n3cc(CCCCN=C(N)N)nn3)CC2)nc(N2CCN(C(=O)CCCCCCCCCCNC(=O)[C@@H]([C@H](C)O)n3cc(C)nn3)CC2)n1	Sm TGR inh inconclusive, Pf growth 48h 1.9µM, Pf growth 96h inconclusive (no result: NS1 function inh, CHX counter, Shiga inhibitor)
C=C(C)C(=O)N1CC2(CC(c3cccc(NC(=O)COc4ccc(Cl)cc4)c3)=NO2)C[C@@H]1C(N)=O (some centres undefined)	Pf growth 48h inconclusive, Pf growth 96h inconclusive
O=C1NNC(c2ccccc2)=N/C1=C\c1ccco1	Sm TGR inh 20µM
COc1ccc(/C=N/NC(=O)c2cccnc2)cc1CN1CCc2ccccc2C1	Pf growth 48h 10µM, Pf growth 96h 10µM
COc1cc(-c2nc(CN(C)C(C)c3ccncn3)c(C)o2)ccc1F (centres undefined)	Sm TGR inh 32µM, Pf growth 48h inconclusive
Cn1nnnc1SCC(=O)N1CCCc2ccccc21	none
CCN(CC)c1ccc(NC(=S)NC(=O)c2cccs2)cc1	Sm TGR inh 8.9µM, CHX counter 46, Pf growth 48h inconclusive, Shiga inhibitor 88, Pf growth 96h inconclusive
CCCCOc1ccc(C(=O)N/C(=C/c2cccc([N+](=O)[O-])c2)C(=O)O)cc1	Sm TGR inh inconclusive
Cc1cccn2c(=O)c(/C=N/O)c(N3CCOCC3)nc12	Sm TGR inh inconclusive, Pf growth 96h inconclusive (no result: NS1 function inh)
CCN(CC)CCN1C(=O)c2ccccc2NC1c1ccc(Br)cc1 (centres undefined)	Pf growth 48h 1.04µM, Pf growth 96h 13.1µM (no result: NS1 function inh)
CCN(CC1CCCO1)C(=O)CCc1nnc(Cc2ccc3c(c2)OCO3)o1 (centres undefined)	Sm TGR inh 28µM, Pf growth 96h inconclusive
COc1ccc(N2CCN(C(=O)c3cc(C)on3)CC2)cc1	Pf growth 96h inconclusive
O=C(Nc1nnc(SCc2ccc(Cl)cc2)s1)c1cnccn1	none
CCC1(c2ccc(F)cc2)NC(=O)N(CC(=O)N2CCc3ccccc32)C1=O (centres undefined)	Pf growth 48h 12µM, Pf growth 96h 10µM (no result: NS1 function inh, CHX counter, Shiga inhibitor)
CCOc1ccc(-c2cc(C(=O)N3CCN(S(=O)(=O)c4cc(Cl)ccc4OC)CC3)[nH]n2)cc1	none (no result: NS1 function inh, CHX counter, Pf growth 48h, Shiga inhibitor, Pf growth 96h)
Cc1cc(C(=O)N2CCc3c([nH]c4ccccc34)C2c2c(F)cccc2Cl)no1 (centres undefined)	Pf growth 48h 5.9µM
Cc1nn2c(N3CCOCC3)cc(C(C)C)nc2c1-c1ccccc1	none
Cc1ccc(NC(=O)CN2C(=O)C(c3ccccc3)=NC2(C)C)cc1C	none (no result: NS1 function inh, CHX counter, Pf growth 48h, Shiga inhibitor, Pf growth 96h)
Cc1cc(NC(=O)CCCS(=O)(=O)c2nc(-c3cccs3)cc(C(F)(F)F)n2)no1	Sm TGR inh 13µM, Pf growth 48h inconclusive
Cc1cc(C)n(-c2ccc(C(=O)NC(C)C)cc2)n1	none
CCCc1cc(C(=O)NNC(=S)NC2CCCCC2)cs1	CHX counter 22
CCN(Cc1ccccc1)C(=O)CN1C(=O)COc2ccc(S(=O)(=O)NC3CCCC3)cc21	Pf growth 48h inconclusive
Cc1nc(Cl)sc1C(=O)Nc1ccccc1	CHX counter 11, Pf growth 96h inconclusive
COc1ccccc1-c1ccc(C(=O)O)o1	CHX counter 22.1!
Cc1cnc(C(=O)Nc2cccc(S(=O)(=O)N(C)C)c2)cn1	none
COc1cc(/C=N/NC(=O)COc2cccc(F)c2)ccc1OS(=O)(=O)c1ccc(C)cc1	NS1 function inh inconclusive, Pf growth 48h inconclusive, Pf growth 96h 8.3µM
CN(C)CCCNc1ncnc2oc(-c3ccccc3)c(-c3ccccc3)c12	Pf growth 48h 16.5µM, Pf growth 96h 13.1µM
Cc1ccc(OCc2cc(C(=O)N(CCO)Cc3cccs3)no2)cc1C	CHX counter 51, Shiga inhibitor 160
CC(C)[C@H](Nc1ncnc2c1oc1ccccc12)C(=O)O	none
c1ccc(OCCN2C3=NCCN3c3ccccc32)cc1	Pf growth 96h inconclusive
CN(C)CCCN(C(=O)c1ccc([N+](=O)[O-])o1)c1nc2cc3c(cc2s1)OCO3	CHX counter 55.0, Shiga inhibitor 59.6
CC1(C)C(C(=O)O)N2C(=O)CC2S1(=O)=O (centres undefined)	none (no result: Sm TGR inh, NS1 function inh, Pf growth 48h, Pf growth 96h)
CC(C)C[C@H](NC(=O)[C@H](CO)NC(=O)CNC(=O)[C@H](CCCCN)NC(=O)[C@H](CCCN=C(N)N)NC(=O)[C@H](C)NC(=O)[C@H](Cc1ccccc1)NC(=O)[C@@H](N)CCCN=C(N)N)C(=O)N[C@@H](CCCN=C(N)N)C(=O)N[C@@H](CCC(N)=O)C(=O)N[C@@H](CCCCN)C(=O)N[C@@H](CC(N)=O)C(=O)N[C@H](C(=O)O)C(C)C	none (no result: Sm TGR inh, NS1 function inh, Pf growth 48h, Pf growth 96h)
Cc1cc(-c2ccco2)n(-c2ccccc2)n1	Sm TGR inh 3.98µM, NS1 function inh inconclusive (no result: Pf growth 48h, Pf growth 96h)
CCC1(c2ccccc2)NC(=O)N(CC(=O)Nc2cc(Cl)ccc2N2CCN(C)CC2)C1=O (centres undefined)	Pf growth 48h 12µM, Pf growth 96h inconclusive (no result: NS1 function inh, CHX counter, Shiga inhibitor)
O=C(/C=C/c1ccccc1)c1cc(Br)ccc(=O)c1O	Sm TGR inh 3.16µM, Pf growth 96h inconclusive (no result: Pf growth 48h)
